Unmarked numbers belong to inactive results. For some of these results: Entries with a potency or affinity are not part of this list. The source made the active and inactive calls. Unless noted, how the calls were made is not given here.
How the values were obtained:
[1] = antimalarial activity against Dd2 strain (AID 2302;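 active means growth inhibition above 50% at the single 2 µM test dose, taken to imply half-maximal potency below 2 µM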;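 further: 0% = DMSO untreated growth and 100% = chloroquine plus artemisinin killed control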); conditions: P. falciparum Dd2 in RBCs, LDH growth readout, 72 h; at 2 µM; hits give high values
[2] = human hepatoma cell viability loss – ATP luminescence, cytotoxicity control for P. falciparum antimalarial project, primary screen (AID 2303;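 active means inhibition above 50%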;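 further: 0% = DMSO wells and 100% = digitonin-killed cells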); conditions: HepG2 viability, 24-48 h, at 10 µM, hits give high values
[3] = molecular target: L-lactate dehydrogenase (Plasmodium falciparum (isolate CDC / Honduras)) (UniProt Q27743); experiment: PfLDH activity inhibition – cell lysate, 3D7 strain, counter-screen for P. falciparum growth inhibition project (AID 2304);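 further: 0% = vehicle and 100% = reference inhibitor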; conditions: P. falciparum 3D7 crude extract, LDH APAD/NBT absorbance; at 2 µM; hits give high values
[4] = inhibition of 3D7 malaria parasite growth – strain 3D7 (AID 2306);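 further: 0% = DMSO wells and 100% = chloroquine plus artemisinin control wells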; conditions: P. falciparum 3D7 erythrocytic growth, LDH absorbance, 72 h; at 2 µM; hits give high values
[5] = molecular target: Calcium-dependent protein kinase 1 (Plasmodium falciparum (isolate 3D7)) (UniProt P62344); experiment: PfCDPK1 kinase inhibitors, biochemical, TCAMS library (AID 1159585; cut-off not given, nearly all actives have IC50 up to about 0.98 µM;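 further: inhibitors leave more ATP so luminescence rises with inhibition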); conditions: recombinant PfCDPK1, Kinase-Glo ATP depletion luminescence
[6] = molecular target: Plasmodium falciparum protein kinase 6 (PK6, PF3D7_1337100) (UniProt Q8IDW1); experiment: PfPK6 kinase inhibitors, biochemical, TCAMS library (AID 1159586); conditions: recombinant PfPK6, Kinase-Glo ATP depletion luminescence
[7] = molecular target: Protein kinase 7 (PK7), Plasmodium falciparum 3D7 (PF3D7_0213400) (UniProt Q7YTF7); experiment: inhibition of Plasmodium PK7 catalytic activity – biochemical, TCAMS antimalarial set, Kinase-Glo luminescence (AID 1159587); conditions: recombinant PfPK7, Kinase-Glo ATP depletion luminescence
[8] = molecular target: Calcium-dependent protein kinase 4 (Plasmodium falciparum (isolate 3D7)) (UniProt Q8IBS5); experiment: PfCDPK4 kinase inhibitors, biochemical, TCAMS library (AID 1159588; cut-off not given, nearly all actives have IC50 up to about 0.91 µM); conditions: recombinant PfCDPK4, Kinase-Glo ATP depletion luminescence
Sequence of Calcium-dependent protein kinase 4 (Plasmodium falciparum (isolate 3D7)) (Q8IBS5 whole entry, looked up): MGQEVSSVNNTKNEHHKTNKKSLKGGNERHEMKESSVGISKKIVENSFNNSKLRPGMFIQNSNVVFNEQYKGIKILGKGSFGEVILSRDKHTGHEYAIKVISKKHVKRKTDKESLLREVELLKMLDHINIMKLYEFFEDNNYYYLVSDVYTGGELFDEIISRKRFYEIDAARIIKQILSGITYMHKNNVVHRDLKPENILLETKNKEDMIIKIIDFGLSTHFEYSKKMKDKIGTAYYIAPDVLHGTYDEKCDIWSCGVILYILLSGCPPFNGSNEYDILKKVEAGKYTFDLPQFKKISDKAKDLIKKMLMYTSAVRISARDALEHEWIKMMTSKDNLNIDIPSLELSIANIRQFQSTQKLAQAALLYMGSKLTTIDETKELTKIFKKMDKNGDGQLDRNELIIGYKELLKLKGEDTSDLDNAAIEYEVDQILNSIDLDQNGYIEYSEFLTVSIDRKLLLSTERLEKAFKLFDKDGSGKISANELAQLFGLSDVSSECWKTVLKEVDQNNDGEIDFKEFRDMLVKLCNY

Sequence of Protein kinase 7 (PK7), Plasmodium falciparum 3D7 (PF3D7_0213400) (Q7YTF7 1-343): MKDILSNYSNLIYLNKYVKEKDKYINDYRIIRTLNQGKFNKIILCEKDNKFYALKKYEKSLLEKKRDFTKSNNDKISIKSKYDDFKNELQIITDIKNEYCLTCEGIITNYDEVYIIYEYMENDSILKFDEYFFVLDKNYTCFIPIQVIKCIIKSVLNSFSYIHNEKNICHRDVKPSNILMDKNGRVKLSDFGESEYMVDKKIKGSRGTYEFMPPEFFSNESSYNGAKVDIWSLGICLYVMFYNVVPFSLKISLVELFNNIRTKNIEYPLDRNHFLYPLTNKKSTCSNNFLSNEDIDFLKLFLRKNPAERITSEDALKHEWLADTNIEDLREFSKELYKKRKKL
Sequence of L-lactate dehydrogenase (Plasmodium falciparum (isolate CDC / Honduras)) (Q27743 whole entry, looked up): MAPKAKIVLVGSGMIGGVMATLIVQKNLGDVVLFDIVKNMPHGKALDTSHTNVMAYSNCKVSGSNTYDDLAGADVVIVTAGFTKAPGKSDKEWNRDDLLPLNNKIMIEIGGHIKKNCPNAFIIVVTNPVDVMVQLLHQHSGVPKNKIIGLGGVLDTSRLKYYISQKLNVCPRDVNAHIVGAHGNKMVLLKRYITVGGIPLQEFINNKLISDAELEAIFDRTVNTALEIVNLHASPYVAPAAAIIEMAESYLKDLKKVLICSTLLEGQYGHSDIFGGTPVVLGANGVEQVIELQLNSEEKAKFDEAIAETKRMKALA
Sequence of Calcium-dependent protein kinase 1 (Plasmodium falciparum (isolate 3D7)) (P62344 whole entry, looked up): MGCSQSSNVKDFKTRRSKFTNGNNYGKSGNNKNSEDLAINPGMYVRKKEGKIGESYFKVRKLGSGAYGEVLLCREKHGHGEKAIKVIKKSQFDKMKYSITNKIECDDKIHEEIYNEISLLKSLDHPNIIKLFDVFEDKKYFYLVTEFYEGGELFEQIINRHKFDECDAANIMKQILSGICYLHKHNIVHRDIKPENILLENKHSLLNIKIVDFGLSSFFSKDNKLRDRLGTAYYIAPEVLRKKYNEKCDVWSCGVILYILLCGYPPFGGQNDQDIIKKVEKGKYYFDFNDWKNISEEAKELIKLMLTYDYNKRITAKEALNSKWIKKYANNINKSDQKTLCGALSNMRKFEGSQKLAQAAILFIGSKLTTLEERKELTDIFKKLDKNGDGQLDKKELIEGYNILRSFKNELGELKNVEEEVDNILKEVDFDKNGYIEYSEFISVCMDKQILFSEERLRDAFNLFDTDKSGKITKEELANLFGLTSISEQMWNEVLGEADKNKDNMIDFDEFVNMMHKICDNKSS
Sequence of Plasmodium falciparum protein kinase 6 (PK6, PF3D7_1337100) (Q8IDW1 1-305): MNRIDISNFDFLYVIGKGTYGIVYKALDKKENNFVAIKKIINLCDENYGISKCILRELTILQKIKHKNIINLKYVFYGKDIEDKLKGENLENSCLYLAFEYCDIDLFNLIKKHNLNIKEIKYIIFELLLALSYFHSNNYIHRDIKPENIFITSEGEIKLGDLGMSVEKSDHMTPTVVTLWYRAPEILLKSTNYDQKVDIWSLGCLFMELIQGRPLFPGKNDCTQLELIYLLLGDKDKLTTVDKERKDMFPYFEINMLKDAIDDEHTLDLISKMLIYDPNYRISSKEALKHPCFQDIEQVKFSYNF

Structure (SMILES)	growth inhibition [1]	inhibition [2]	inhibition [3]	growth inhibition [4]	outcome [5]	outcome [6]	outcome [7]	outcome [8]
Cc1ccccc1Cn1c(CN2CCC(C(=O)NC3CC3)CC2)cc2ccccc21	96% (active)	7%	-2%	97% (active)	inactive	inactive	inactive	inactive
CNC(=O)CC(=O)NCCc1ccc(Cl)cc1	1%	-7%	6%	99% (active)	inactive	inactive	inactive	inactive
Nc1c2ccccc2nc2ccc(-c3ccccc3)cc12	99% (active)	100% (active)	2%	101% (active)	inactive	inactive	inactive	inactive
O=[N+]([O-])c1ccc(Nc2nc(NN=Cc3cccc(O)c3)nc(N3CCCC3)n2)cc1	9%	-6%	-5%	88% (active)	inactive	inactive	inactive	inactive
COc1ccccc1C1CC(c2ccccc2)=NN1C(=O)c1ccccc1 (stereo not drawn)	93% (active)	13%	-3%	100% (active)	inactive	inactive	inactive	inactive
O=C(Nc1ccc2c(c1)CCN2C1CCN(Cc2cccc(C(F)(F)F)c2)C1)c1ccco1 (stereo not drawn)	92% (active)	4%	-1%	95% (active)	inactive	inactive	inactive	inactive
Cc1nc(-c2cccc(Nc3nccc(NCC(O)c4cccc(C(F)(F)F)c4)n3)c2)cs1 (stereo not drawn)	99% (active)	14%	0%	100% (active)	inactive	inactive	inactive	inactive
CN1CCc2cc(I)c(O)cc2C1Cc1ccccc1Cl (stereo not drawn)	96% (active)	-7%	-2%	98% (active)	inactive	inactive	inactive	inactive
CN1CCN(c2cc3c(cc2Cl)CCN3C(=O)Cc2ccc(Cl)c(NC(=O)Nc3cccc([N+](=O)[O-])c3)c2)CC1	51% (active)	-1%	-7%	99% (active)	inactive	inactive	inactive	inactive
Nc1nccc(-c2ccc3c(/C=C/c4ccccc4)cnc(N)c3c2)n1	100% (active)	32%	2%	101% (active)	inactive	inactive	inactive	inactive
CC(=O)N(Cc1nc(-c2cc(C(F)(F)F)cc(C(F)(F)F)c2)cs1)c1c(C)cccc1C	99% (active)	-2%	1%	100% (active)	inactive	inactive	inactive	inactive
COc1cc2c(cc1OCCN1CCC(N)CC1)N(C(=O)/C=C/c1ccccc1Cl)CC2	18%	19%	-7%	91% (active)	inactive	inactive	inactive	inactive
COc1ccc(-c2cc(-c3ccc(S(C)(=O)=O)cc3)cnc2N)cn1	99% (active)	5%	0%	94% (active)	inactive	inactive	inactive	inactive
Nc1ccc(-c2ccc(NC(=O)Nc3cc(C(F)(F)F)ccc3F)cc2)cn1	39%	-6%	-9%	99% (active)	inactive	inactive	inactive	inactive
Ic1cc(Nc2ncnc3ccsc23)ccc1OCc1ccccc1	81% (active)	22%	4%	101% (active)	inactive	inactive	inactive	inactive
Cc1cc(NN=Cc2cccc([N+](=O)[O-])c2)c2ccccc2n1	98% (active)	-9%	3%	101% (active)	inactive	inactive	inactive	inactive
CCCCc1ccccc1NS(=O)(=O)c1ccc(OC)c(N2CCNCC2)c1	2%	6%	0%	91% (active)	inactive	inactive	inactive	inactive
O=S(=O)(Nc1ccc(CCN2CCC(N3CCCCC3)CC2)cc1)c1ccc(Cl)cc1	18%	23%	-1%	101% (active)	inactive	inactive	inactive	inactive
COc1ccc(CNCc2cccc(-c3ccc(-c4nc5ccc(C(F)(F)F)cc5[nH]4)cc3)c2)cc1	95% (active)	23%	0%	102% (active)	inactive	inactive	inactive	inactive
O=C(NC1CCN(Cc2ccccc2)C1)c1ccc(Nc2ccc(Br)cc2)nc1 (stereo not drawn)	21%	19%	-1%	94% (active)	inactive	inactive	inactive	inactive
O=C(O[C@@H]1CN[C@H](C#Cc2cc3c(Nc4ccc5c(cnn5Cc5ccccc5)c4)ncnc3s2)C1)N1CCCC1	87% (active)	8%	-1%	99% (active)	inactive	inactive	inactive	inactive

Structure (SMILES)	growth inhibition [1]	inhibition [2]	inhibition [3]	growth inhibition [4]	outcome [5]	outcome [6]	outcome [7]	outcome [8]
O=C(Nc1cccc(CN2CCCN(Cc3cccc(O)c3)CC2)c1)c1ccc(Cl)c(Cl)c1	79% (active)	25%	2%	102% (active)	inactive	inactive	inactive	inactive
O=c1cc(NCCCNCc2cc(Cl)c(Cl)cc2Cl)[nH]c2ccccc12	20%	7%	-1%	93% (active)	inactive	inactive	inactive	inactive
COc1c(C2=CCN(CCCCNC(=O)c3ccc(-c4ccc(C#N)cc4)cc3)CC2)ccc2c1CCCC2	82% (active)	44%	7%	94% (active)	inactive	inactive	inactive	inactive
FC(F)(F)Oc1ccc(Nc2cc(-c3ccncc3)nc(-c3cccnc3)n2)cc1	52% (active)	24%	0%	94% (active)	inactive	inactive	inactive	inactive
Cc1noc(C)c1-c1ccc2c(Nc3ccc(C#N)cc3)c(C(N)=O)cnc2c1	73% (active)	6%	7%	97% (active)	inactive	inactive	inactive	inactive
COC(=O)c1cccc(CNCc2cccc(-c3ccc(-c4nc5ccc(C(F)(F)F)cc5[nH]4)cc3)c2)c1	83% (active)	13%	3%	102% (active)	inactive	inactive	inactive	inactive
CC(C)CNCc1ccc(-c2cccc(CN(CCN(C)C)C(=O)CCC3CCCC3)c2)cc1	81% (active)	56% (active)	-11%	100% (active)	inactive	inactive	inactive	inactive
COCCCN=C(N)c1ccc(NC(=O)c2ccc(C(=O)Nc3ccc(C(N)=NCCCOC)cc3)cc2)cc1	99% (active)	33%	-2%	100% (active)	inactive	inactive	inactive	inactive
Cc1ccccc1C1CCN(C2CCC(NC(=O)/C=C/c3ccc(C(F)(F)F)cc3)CC2)CC1 (stereo not drawn)	19%	64% (active)	-3%	95% (active)	inactive	inactive	inactive	inactive
Cc1cc2ncc(C(N)=O)c(Nc3ccc(N4CCOCC4)cc3)c2cc1S(C)(=O)=O	96% (active)	-10%	-5%	100% (active)	inactive	inactive	inactive	inactive
O=C1Nc2cccc3c2C1(CCCCN1CCC(c2c(-c4ccc(F)cc4)[nH]c4ccccc24)CC1)CCC3 (stereo not drawn)	28%	25%	-4%	91% (active)	inactive	inactive	inactive	inactive
CC1(C)N=C(N)N=C(N)N1OCc1cccs1	-1%	60% (active)	-4%	93% (active)	inactive	inactive	inactive	inactive
COc1ccccc1CN1CCC(NC(=O)c2ccc(-c3ccc(N(C)C)cc3)s2)CC1	38%	29%	-2%	90% (active)	inactive	inactive	inactive	inactive
CNCCNC(=O)C1Cc2c([nH]c3c(C)cccc23)C(c2ccc(Cl)c(Cl)c2)N1 (stereo not drawn)	60% (active)	13%	-5%	102% (active)	inactive	inactive	inactive	inactive
CN(c1ccc2c(c1)nc(Nc1cc(C(C)(C)C)on1)n2C)c1ccnc(Nc2ccc(CS(C)(=O)=O)cc2)n1	13%	77% (active)	-6%	89% (active)	inactive	inactive	inactive	inactive
N#Cc1cc([N+](=O)[O-])ccc1-n1nc(-c2cccc(Cl)c2)n(CC2CCCO2)c1=S (stereo not drawn)	89% (active)	0%	-2%	91% (active)	inactive	inactive	inactive	inactive
Cc1cccc2[nH]c(-c3cccc(-c4ccc(NC(=O)c5cnccc5C(F)(F)F)cc4)c3)nc12	37%	60% (active)	-3%	100% (active)	inactive	inactive	inactive	inactive
COc1ccc2nccc([C@@H](O)CN3CCC(NC(=O)/C=C/c4ccc5[nH]c(=O)ccc5c4)CC3)c2c1	83% (active)	2%	5%	96% (active)	inactive	inactive	inactive	inactive
COc1cc(-c2cc3cc(Cl)c(Cl)cc3[nH]2)ccc1C(=O)NC1CCN(Cc2ccccc2)CC1	101% (active)	12%	-3%	102% (active)	inactive	inactive	inactive	inactive
O=C(Nc1ccc(F)cc1)N1CCCN(c2ccnc3cc(Cl)ccc23)CC1	16%	7%	-1%	97% (active)	inactive	inactive	inactive	inactive
